Consider 3 compounds from article PMC11062922 (Nature Chemical Biology, 2023).

Where two headings read alike, the source gives them in different places.

For one assay, the system named is AAK1. The arrangement: species or system human, MV4-11 + K-562 + COLO205 + SK-N-BE2 + OVCAR-8. The following applies: read-out: apparent Kd, n = 1.
For a further assay, the system named is BMP2K. The arrangement: species or system human, MV4-11 + K-562 + COLO205 + SK-N-BE2 + OVCAR-8. The note with it: read-out: apparent Kd, n = 1.
For another assay, the system named is CLK1. The arrangement: species or system human, MV4-11 + K-562 + COLO205 + SK-N-BE2 + OVCAR-8. The following applies: read-out: apparent Kd, n = 1.
The next assay has as its system CLK4. The arrangement: species or system human, MV4-11 + K-562 + COLO205 + SK-N-BE2 + OVCAR-8. The note with it: read-out: apparent Kd, n = 1.
A further assay deals with CSNK2A1;CSNK2A3. Also on record: species or system human, MV4-11 + K-562 + COLO205 + SK-N-BE2 + OVCAR-8. The following applies: read-out: apparent Kd, n = 1.
For the next assay, the system named is CSNK2A2. Also on record: species or system human, MV4-11 + K-562 + COLO205 + SK-N-BE2 + OVCAR-8. The note with it: read-out: apparent Kd, n = 1.
The next assay deals with FLT4. Also on record: species or system human, MV4-11 + K-562 + COLO205 + SK-N-BE2 + OVCAR-8. The following applies: read-out: apparent Kd, n = 1.
A further assay has as its system GAK. Also on record: species or system human, MV4-11 + K-562 + COLO205 + SK-N-BE2 + OVCAR-8. The note with it: read-out: apparent Kd, n = 1.
Another assay deals with GSK3A. Also on record: species or system human, MV4-11 + K-562 + COLO205 + SK-N-BE2 + OVCAR-8. The following applies: read-out: apparent Kd, compound concentrations: 100 nM and 1000 nM (sheet 'Samples'), n = 1.
The subject of another assay is GSK3B. Also on record: species or system human, MV4-11 + K-562 + COLO205 + SK-N-BE2 + OVCAR-8. The following applies: read-out: apparent Kd, compound concentrations: 100 nM and 1000 nM (sheet 'Samples'), n = 1.
Another assay concerns NUAK1. Also on record: species or system human, MV4-11 + K-562 + COLO205 + SK-N-BE2 + OVCAR-8. The note with it: read-out: apparent Kd, n = 1.
The test system of the next assay is PAK4. Also on record: species or system human, MV4-11 + K-562 + COLO205 + SK-N-BE2 + OVCAR-8. The following applies: read-out: apparent Kd, compound concentrations: 100 nM and 1000 nM (sheet 'Samples'), n = 1.
The next assay has as its system PKN1. The arrangement: species or system human, MV4-11 + K-562 + COLO205 + SK-N-BE2 + OVCAR-8. The following applies: read-out: apparent Kd, compound concentrations: 100 nM and 1000 nM (sheet 'Samples'), n = 1.
The next assay has as its system PKN3. The arrangement: species or system human, MV4-11 + K-562 + COLO205 + SK-N-BE2 + OVCAR-8. The following applies: read-out: apparent Kd, compound concentrations: 100 nM and 1000 nM (sheet 'Samples'), n = 1.
The test system of a further assay is PRKAG1. The arrangement: species or system human, MV4-11 + K-562 + COLO205 + SK-N-BE2 + OVCAR-8. The note with it: read-out: apparent Kd, n = 1.
Another assay addresses Q6ZSR9 (human, UniProt Q6ZSR9). The arrangement: species or system MV4-11 + K-562 + COLO205 + SK-N-BE2 + OVCAR-8. The note with it: read-out: apparent Kd, n = 1.
For a further assay, the system named is RET. The arrangement: species or system human, MV4-11 + K-562 + COLO205 + SK-N-BE2 + OVCAR-8. The note with it: read-out: apparent Kd, n = 1.
The test system of another assay is SIK2. Also on record: species or system human, MV4-11 + K-562 + COLO205 + SK-N-BE2 + OVCAR-8. The note with it: read-out: apparent Kd, n = 1.
Another assay has as its system MELK. Also on record: species or system human, MV4-11 + K-562 + COLO205 + SK-N-BE2 + OVCAR-8. The note with it: read-out: apparent Kd, n = 1.
The mark [1] stands for this setting: compound concentrations:100 nM and 1000 nM (sheet 'Samples').

Sequence of Q6ZSR9 (Q6ZSR9 whole entry, looked up): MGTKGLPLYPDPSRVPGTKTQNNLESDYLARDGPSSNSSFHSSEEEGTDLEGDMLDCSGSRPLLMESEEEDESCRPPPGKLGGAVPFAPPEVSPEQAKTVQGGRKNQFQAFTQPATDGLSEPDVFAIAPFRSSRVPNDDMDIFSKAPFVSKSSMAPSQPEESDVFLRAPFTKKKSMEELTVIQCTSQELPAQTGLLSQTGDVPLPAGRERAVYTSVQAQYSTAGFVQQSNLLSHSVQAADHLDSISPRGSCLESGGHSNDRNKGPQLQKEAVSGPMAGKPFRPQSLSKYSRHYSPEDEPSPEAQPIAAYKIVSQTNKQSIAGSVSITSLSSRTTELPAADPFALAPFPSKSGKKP

For `Cl.Nc1c(C(=O)c2cccc(C#CCN3CCCCC3)c2)cnn1-c1ccc(F)cc1` [RO1154461-001], the potency estimated from few doses was 0.607 µM in the assay with AAK1 (compound concentrations: 100 nM and 1000 nM (sheet 'Samples'), CATDS: 1.4474046603820999E-2); 1 µM in the assay with BMP2K (compound concentrations: 100 nM and 1000 nM (sheet 'Samples'), CATDS: 1.20459910405703E-2); 0.552 µM in the assay with CLK1 (compound concentrations: 100 nM and 1000 nM (sheet 'Samples'), CATDS: 1.5060802907151999E-2); 0.679 µM in the assay on CLK4 (compound concentrations: 100 nM and 1000 nM (sheet 'Samples'), CATDS: 1.3844573276346099E-2); 1.14 µM in the assay on CSNK2A1;CSNK2A3 (compound concentrations: 100 nM and 1000 nM (sheet 'Samples'), CATDS: 1.1541786487004701E-2); 1.33 µM with CSNK2A2 (compound concentrations: 100 nM and 1000 nM (sheet 'Samples'), CATDS: 1.10304448511726E-2). The potency estimated from few doses was 0.746 µM in the assay on FLT4 (compound concentrations: 100 nM and 1000 nM (sheet 'Samples'), CATDS: 1.33586959494144E-2); 0.0814 µM in the assay with GAK (compound concentrations: 100 nM and 1000 nM (sheet 'Samples'), CATDS: 4.3588593109949197E-2); 0.129 µM with GSK3A (CATDS: 3.2177955723616897E-2); 0.387 µM in the assay on GSK3B (CATDS: 1.7633019943865499E-2); 1.67 µM in the assay with NUAK1 (compound concentrations: 100 nM and 1000 nM (sheet 'Samples'), CATDS: 1.03638923622048E-2); 0.656 µM in the assay on PAK4 (CATDS: 1.4039072021364001E-2). In addition, the potency estimated from few doses with PKN1 (CATDS: 1.0439948324783401E-2) was 1.63 µM; in the assay with PKN3 (CATDS: 1.05012639622415E-2) it was 1.59 µM; in the assay on PRKAG1 (compound concentrations: 100 nM and 1000 nM (sheet 'Samples'), CATDS: 3.6022361277962302E-2), 0.108 µM; in the assay with Q6ZSR9 (compound concentrations: 100 nM and 1000 nM (sheet 'Samples'), CATDS: 1.44791042777868E-2), 0.607 µM; in the assay on RET (compound concentrations: 100 nM and 1000 nM (sheet 'Samples'), CATDS: 1.69120998976478E-2) it was 0.424 µM; in the assay on SIK2 (compound concentrations: 100 nM and 1000 nM (sheet 'Samples'), CATDS: 1.66377583432985E-2), 0.439 µM.

`CN(c1ccc(NC(=O)Nc2cccc(Cl)c2)cc1)c1ccnc(N)n1.Cl` [GW830707A]: the potency estimated from few doses with AAK1 (compound concentrations: 100 nM and 1000 nM (sheet 'Samples'), CATDS: 1.09630092870236E-2) was 1.15 µM; in the assay on CLK1 (compound concentrations: 100 nM and 1000 nM (sheet 'Samples'), CATDS: 2.1787512742807501E-2), 0.042 µM; with CLK4 (compound concentrations: 100 nM and 1000 nM (sheet 'Samples'), CATDS: 1.6953828831644601E-2), 0.0904 µM; in the assay on CSNK2A1;CSNK2A3 (compound concentrations: 100 nM and 1000 nM (sheet 'Samples'), CATDS: 1.0372533520716E-2), 1.99 µM; in the assay on CSNK2A2 (compound concentrations: 100 nM and 1000 nM (sheet 'Samples'), CATDS: 1.04920498001006E-2), 1.76 µM; with GAK (compound concentrations: 100 nM and 1000 nM (sheet 'Samples'), CATDS: 2.5195285382478599E-2), 0.0296 µM. Further, the potency estimated from few doses with GSK3A (CATDS: 2.1035735190854499E-2) is 0.0461 µM; in the assay with GSK3B (CATDS: 1.8960420623414999E-2) it was 0.0622 µM; with MELK (compound concentrations: 100 nM and 1000 nM (sheet 'Samples'), CATDS: 1.02944782662895E-2) it was 2.16 µM; in the assay on NUAK1 (compound concentrations: 100 nM and 1000 nM (sheet 'Samples'), CATDS: 1.06533204099584E-2), 1.51 µM; with PAK4 (CATDS: 1.12669730748303E-2) it was 0.911 µM; with PKN1 (CATDS: 1.22442733693101E-2) it was 0.482 µM. Further, the potency estimated from few doses with PKN3 (CATDS: 1.09744327233877E-2) was 1.14 µM; in the assay with PRKAG1 (compound concentrations: 100 nM and 1000 nM (sheet 'Samples'), CATDS: 2.2358938635015799E-2), 0.0394 µM; in the assay with Q6ZSR9 (compound concentrations: 100 nM and 1000 nM (sheet 'Samples'), CATDS: 1.11912324380908E-2), 0.964 µM; in the assay with RET (compound concentrations: 100 nM and 1000 nM (sheet 'Samples'), CATDS: 1.6938963358117499E-2) it was 0.0907 µM; in the assay with SIK2 (compound concentrations: 100 nM and 1000 nM (sheet 'Samples'), CATDS: 1.7275561883006999E-2), 0.0845 µM.

With `CNC(=O)c1ccccc1Nc1nc(Nc2ccc(N3CCOCC3)cc2)ncc1Cl.Cl` [GSK1576028A], the potency estimated from few doses with AAK1 (setting [1]) was 0.142 µM; in the assay on BMP2K (setting [1]) it was 1.14 µM; with CLK1 (setting [1]), 0.26 µM; in the assay on CLK4 (setting [1]), 0.321 µM; in the assay on CSNK2A1;CSNK2A3 (setting [1]), 0.0593 µM; in the assay with CSNK2A2 (setting [1]), 0.0244 µM. For the same compound, the potency estimated from few doses was 0.309 µM in the assay on FLT4 (setting [1]); 0.0903 µM with GAK (setting [1]); 2.22 µM in the assay on MELK (setting [1]); 0.0922 µM in the assay on NUAK1 (setting [1]); 0.461 µM with PRKAG1 (setting [1]); 0.116 µM with Q6ZSR9 (setting [1]). The results for the potency estimated from few doses with RET (setting [1]) and with SIK2 (setting [1]) were 0.0939 µM and 0.611 µM, respectively.
